# TCR activator: activates T cell receptor signaling | primary human leukocytes, anti-CD3, IL-2 HTRF, 48 h | Potency, µM (highest dose often 9.22 µM), inactives show at the highest dose activation of IL-2 secretion, hits mostly activators | 330,000 tested, under 10 active; further: % of control where 0% means no effect
#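 Readout: HTRF IL-2, Eu-cryptate/d2 antibody pair, 320nm excitation, 665nm emission. Stimulus: a-CD3 beads, no co-stimulation. Cells: primary human leukocytes. Exposure: 48 hr with compound.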
# A549 viability: counter-screen for Nrf2 inhibitors: cytotoxicity in A549 cells; AID 504648; A549 ARE-Fluc cells, CellTiter-Fluor viability, 18-24 h; Potency, µM (highest dose often 46 µM), inactives show at the highest dose activity change, negative = cytotoxicity, most hits filed as inhibitors; 390,000 compounds, 0.16% hits; further: potency means the concentration at half of the fitted maximal effect; on the % scale 0 is the no-effect control and ±100 the full control effect
#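 Cytotoxicity counterscreen: CellTiter-Fluor fluorescence was measured in A549 ARE_Fluc cells after 18-24 h of compound exposure in a concentration series. The subsequent BugLite luminescent read reports ARE-luciferase activity.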
# Nrf2 activator: activators of Nrf2 (ARE) signaling; AREc32 ARE-luciferase reporter (MCF7-derived line), luminescence, 24 h; Potency, µM (top dose mostly 46.1 µM), inactives show top-dose activation, hits mostly activators; 410,000 compounds, 0.31% hits; further: potency means the concentration at half of the fitted maximal effect; % of control where 0% means no effect; nearly all actives have a fitted effect of over 65% in size
#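 ARE-driven firefly luciferase activity in AREc32 cells measured after a 24 hr compound exposure at 37 deg C, using Steady-Glo reagent and a 30 min room-temperature hold.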
# CCT modulator: cytosolic chaperonin activity modulation | 360,000 compounds, 0.3% hits | purified chaperonin ATPase assay, HTRF ADP detection, 30 min | activity change, % (concentration not given with the values), hits read low; in the data active means activity change below about -30%; further: on the % scale 0 is the no-effect control and ±100 the full control effect
#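 ATPase activity: ADP formed was measured by HTRF Transcreener (665/615 nm ratio) after 30 min at 37 deg C with 10 uM ATP. Compounds screened at one 76 uM concentration against 40 or 20 nM TRiC in Tris pH 7.4/KCl/MgCl2/DTT buffer.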
# Nrf2 block: blocks Nrf2 signaling | A549 ARE-Fluc reporter, luciferase luminescence, 18-24 h | Potency, µM (titrated, usually from 46 µM), without a hit: at the top dose activity change, negative = inhibition, most hits filed as inhibitors | 360,000 compounds, 2.1% hits | AID 504444; further: potency means the concentration at half of the fitted maximal effect; on the % scale 0 is the no-effect control and ±100 the full control effect; nearly all actives have a fitted effect of over 60% in size
#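 Two sequential reads on A549 ARE_Fluc cells exposed to compound for 18-24 h: a CellTiter-Fluor fluorescence read for viability, then a luciferase luminescence read for Nrf2/ARE activity.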
# AT treatment: potential ataxia-telangiectasia treatment. Potency, µM (highest dose often 57.5 µM), for the others: at the highest dose activation, most hits filed as activators. 320,000 compounds, 0.19% hits. AID 485349. F2112 A-T fibroblasts, KAP-1 phosphorylation AlphaLISA; neocarzinostatin DNA damage 30 min before lysis; further: potency means the concentration at half of the fitted maximal effect; % of control where 0% means no effect; nearly all actives have a fitted effect of over 45% in size
#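 ATM-like activity read as KAP-1 phosphorylation via AlphaLISA donor/acceptor antibody pairs after lysis and 6 hr at 25C. Cells were ATM-null patient fibroblasts (F2112, hTERT), dosed 60 min, then exposed to the DSB inducer NCS for 30 min.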
# * marks the source's active call; other numbers are inactive results; ? = inconclusive; / = not tested or not shown; [ ] = remark or other dose. Only some compounds are listed: those with a hit (about 2.6% of all), similar ones and a draw of the others. Unless noted, the call rests on the fitted dose curve; in most records, active means well fitted curve in the direction sought with a large enough effect; inconclusive means small, poorly fitted or top-dose-only effect, or another doubt; inactive means no such curve, though single readings can be large; an effect the other way counts as inactive or inconclusive.
SMILES,TCR activator,A549 viability,Nrf2 activator,CCT modulator,Nrf2 block,AT treatment
Cc1c(Cl)cccc1-c1ccc(C(=O)Nc2ccc3oc(-c4cccnc4)nc3c2)o1,/,0%,3%,/,?,/
Cc1cc(C)n2ncc(C(=O)Nc3ccccc3)c2n1,/,1%,/,/,20%,/
CCN(CC)S(=O)(=O)c1cc(NC(=O)COC(=O)c2c(C)noc2C)ccc1C,5%,?,0%,1,21µM*,0%
CCCOc1ccc(C(=O)OCCN(CC)CC)cc1N,-3%,1%,0%,-2,8%,4%
O=C(Nc1cccc(S(=O)(=O)C(F)(F)F)c1)[C@H]1C[C@H](O)[C@@H](CO)O1,/,/,0%,0,/,/
O=C(COCc1cc(-c2ccc(F)cc2)on1)Nc1cc(Cl)ccc1O,/,3%,6.3µM*,/,?,/
COc1ccc(-c2nc3scc(CCNS(=O)(=O)c4ccc(C)cc4)n3n2)cc1,/,-2%,5%,/,/,/
Cc1ccc(-n2c(=O)c3c(c4cc(C)ccc4n3C)n(CC(=O)NCc3ccccc3Cl)c2=O)cc1,/,2%,0%,/,0%[9.27 µM],/
CC(C)(C)OC(=O)NCCCCCNC(=O)c1[nH]cnc1C(=O)N[C@@H](CCCCNC(=O)OC(C)(C)C)C(=O)OC(C)(C)C,-3%,-12%,-1%,-1,23µM*,-7%
Clc1ccc2nc(C3CCCCC3)c(Cc3ccsc3)n2c1,/,/,8%,0,/,/
N#C/C(=C\c1ccc(N2CCOCC2)o1)c1ccccc1,-16%,-3%,14µM*,-1,?,?
CC1CCN(S(=O)(=O)c2ccc(C(=O)Nc3nnc(-c4ccco4)o3)cc2)CC1,-1%,0%,-1%,2,8.2µM*,1%
CN(CCOc1ccc(Cl)cc1)C(=O)c1ccccc1SCC(=O)N1CCCC1,-5%,-15%,0%,2,13µM*,-5%
Cc1nc2ccccn2c1C(=O)NNS(=O)(=O)c1ccc(C(C)(C)C)cc1,14%[46.1 µM],-2%,-1%,-1,9.2µM*,5%
Cc1ccc2cccc(NC(=S)NC(=O)c3ccccc3)c2n1,5%,-18%,4µM*,-23,-10%,9%
CC1CCN(S(=O)(=O)c2ccc(Cl)cc2)CC1,-1%,-12%,0%,-43*,?,13%
CCCCCNCc1ccc(Cl)cc1,0%,1%,0%,-3,-1%,-2%
O=S(=O)(c1ccc2c(c1)CCCC2)N1CCN(c2nc(-c3ccccc3)nc3ccccc23)CC1,/,-3%,/,/,-5%,/
CC(C)c1ccc(NC(=O)CSC(C)c2nc3ccccc3c(=O)[nH]2)cc1 (stereo not given),13%,1%,0%,0,5%,4µM*
O=C(OCc1ccccc1)N1CCC2CC1c1ccc(-c3cccc(F)c3)cc12 (stereo not given),/,/,4%,0,/,/
Brc1ccc(C2=CC(c3ccco3)n3nnnc3N2)cc1 (stereo not given),-1%,-2%,5µM*,-2,1%,3%
O=C1/C(=C/c2cccs2)Cc2ccccc21,-4%[46.1 µM],-3%,?,0,2%,-5%
COc1ccc(NC(=O)C2(C)CCN2C(=O)C(C)C)cc1F (stereo not given),/,/,0%,-36*,/,/
Cc1ccc(C(=O)Nc2nnc(-c3ccco3)o2)cc1,2%[46.1 µM],13%,2%,0,3%,-1%
CC1CNCCN1S(=O)(=O)c1cccc2cnccc12 (stereo not given),-4%,-7%,7%,-1,18µM*,1%
SMILES,TCR activator,A549 viability,Nrf2 activator,CCT modulator,Nrf2 block,AT treatment
CCCCn1c(SCc2nc(N)nc(Nc3ccccc3C)n2)nc2ccccc2c1=O,5%,-30%,2%,-1,21µM*,/
O=C(Nc1ccc(S(=O)(=O)N(Cc2ccccc2)c2ccccc2)cc1)c1ccc(F)cc1,/,-9%,1%,/,23µM*,/
CN(C)C(=O)CSc1nnc(Cc2ccccc2)n1Cc1ccco1,2%[46.1 µM],-7%,0%,-1,-18%,-1%
CC(C)N(CC(=O)Nc1ccc(Cl)cc1C(F)(F)F)C(=O)CCl,14%,?,?,1,13µM*,-4%
COc1cc(OC)nc(NC(=S)NC(=O)c2ccccc2)n1,-4%[46.1 µM],25%,11µM*,3,11%,2%
O=C(O)c1cc(-c2ccc(Cl)cc2)n(-c2ccc(Cl)cc2)n1,-1%,2%,3%,-3,-3%,0%
COc1ccc(-c2csc(NC(=O)CS(=O)(=O)c3ccccc3)n2)c(OC)c1,/,/,4%,1,/,/
CCC1C/C(=C\c2cc(OC)c(OC)cc2OC)C(=O)/C(=C/c2cc(OC)c(OC)cc2OC)C1 (stereo not given),6%,?,-3%,-1,18µM*,6%
O=C(C1CCC(CNS(=O)(=O)c2cccc3nsnc23)CC1)N1CCN(c2ccccn2)CC1 (stereo not given),0%,-5%,6%,-2,21µM*,1%
O=[N+]([O-])c1cccnc1N1CCC(c2cc(-c3ccc(Cl)cc3Cl)n[nH]2)CC1,-53%,?,-1%,-1,18µM*,-1%
CCCCn1cnc2c(SCc3ccc(Br)cc3)nc(N)nc21,0%,-19%,5%,2,18µM*,/
CCC[C@@H]1CCCC/C=C\CCCC(=O)OCCN1C(=O)OC(C)(C)C,6%,-2%,1%,-3,-29%,25µM*
COc1ccc(-c2cn3nc(SCC(=O)Nc4ccccc4F)ccc3n2)cc1,/,-4%,-4%,/,/,/
COc1cc(/C=N/N=C(/N)c2nonc2N)cc(Br)c1OCc1cccc(C)c1,4%,-21%,0%,-3,21µM*,0%
CCn1cnc2c(Nc3ccc(Cc4cccnc4)cc3)nc(C#N)nc21,/,-14%,/,/,?,/
Cc1ccc(NC(=O)Cn2cc(C(F)(F)F)cc(Cl)c2=O)cc1S(=O)(=O)N1CCCCC1,-3%,-13%,0%,-1,23µM*,0%
CCn1c(=O)sc2cc(NC(=O)c3cccc(OC)c3)ccc21,/,0%,5%,/,-21%,/
CCc1ccc(-n2cc(-c3ccc(F)cc3)[n+]3c2SCCC3)cc1,8%,2%,6%,-1,?,9%
O=C(Oc1ccc(N2C(=O)CCC2=O)cc1)c1ccccc1Cl,0%[46.1 µM],-5%,-2%,1,?,17%
Cn1cccc1/C=C1\Cc2ccccc2C1=O,-2%,-4%,11µM*,-2,22%,-1%
O=C(NC(Nc1ncc(S(=O)(=O)c2ccc([N+](=O)[O-])cc2)s1)(C(F)(F)F)C(F)(F)F)c1ccc(Cl)cc1,3%,?,?,1,5.8µM*,1%
CN(C)c1nc(-c2ccccc2)ncc1S(=O)(=O)c1ccccc1,4%,-3%,7%,-32*,8%,4%

# From PubChem
